Screening results (PubChem BioAssay)
A selection: hits, their analogues and other compounds. The true share with any hit is near 2.9%.
pPAFAH FP inh = pPAFAH enzyme inhibitors, primary screen, biochemical, fluorescence polarization, human; 330,000 compounds, 1.5% hits; Platelet-activating factor acetylhydrolase (Homo sapiens), Q13093; inhibition, % at 3.39 µM; recombinant pPAFAH, FP-rhodamine probe fluorescence polarization; AID 463082, 2010;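 active = inhibition above the mean inhibition across the screen plus 3 SD, cut at about 25% in these data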;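 note: inhibitors block binding of the rhodamine activity-based probe so polarization drops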
ZTA counter = counter-screen for EBNA-1 inhibitors: inhibitors of Epstein-Barr virus ZTA. ZTA-DNA binding, fluorescence polarization. inhibition, % at 11 µM. 320,000 compounds, 0.15% hits. P03206; in the data active = inhibition above about 33%
Target sequence (P03206 whole entry, looked up): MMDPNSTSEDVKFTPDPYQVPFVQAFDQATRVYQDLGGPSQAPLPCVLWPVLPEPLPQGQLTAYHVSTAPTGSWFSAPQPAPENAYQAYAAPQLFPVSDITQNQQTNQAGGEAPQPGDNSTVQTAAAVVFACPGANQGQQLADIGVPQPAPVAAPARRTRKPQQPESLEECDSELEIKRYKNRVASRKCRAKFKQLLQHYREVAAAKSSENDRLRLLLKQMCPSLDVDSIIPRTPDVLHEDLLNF
PAFAH2 FP inh = PAFAH2 enzyme inhibitors, primary screen, biochemical, fluorescence polarization, human | AID 492956, 2010 | 340,000 compounds, 0.99% hits | recombinant PAFAH2, FP-rhodamine activity probe | Platelet-activating factor acetylhydrolase 2, cytoplasmic (Homo sapiens), Q99487 | inhibition, % at 3.39 µM;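 active = inhibition above the mean over all tested compounds plus 3 SD, cut at about 30% in these data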;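 note: inhibitors block probe labeling of enzyme so polarization drops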
EBNA-1 inh = EBNA-1 DNA-binding inhibitors, primary screen, biochemical, fluorescence polarization; inhibition, % at 14.8 µM; 300,000 compounds, 0.34% hits; in the data active = inhibition above about 28%
PAFAH1B3 FP inh = PAFAH1B3 enzyme inhibitors, primary screen, biochemical, fluorescence polarization, human; Platelet-activating factor acetylhydrolase IB subunit alpha1 (Homo sapiens), Q15102; recombinant PAFAH1B3, FP-rhodamine probe; inhibition, % at 3.39 µM; 340,000 compounds, 0.28% hits; AID 492972, 2010;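 active = inhibition above the screen-wide average of all tested compounds plus 3 SD, cut at about 25% in these data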
PAFAH1B2 inh = PAFAH1B2 enzyme inhibitors, primary screen, biochemical, fluorescence polarization, human. 340,000 compounds, 1.2% hits. inhibition, % at 3.39 µM. Platelet-activating factor acetylhydrolase IB subunit alpha2 (Homo sapiens), P68402. recombinant PAFAH1B2, FP-rhodamine activity probe;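 active = inhibition above the mean of all tested compounds plus 3 SD, cut at about 24% in these data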
Target sequence (P68402 whole entry, looked up): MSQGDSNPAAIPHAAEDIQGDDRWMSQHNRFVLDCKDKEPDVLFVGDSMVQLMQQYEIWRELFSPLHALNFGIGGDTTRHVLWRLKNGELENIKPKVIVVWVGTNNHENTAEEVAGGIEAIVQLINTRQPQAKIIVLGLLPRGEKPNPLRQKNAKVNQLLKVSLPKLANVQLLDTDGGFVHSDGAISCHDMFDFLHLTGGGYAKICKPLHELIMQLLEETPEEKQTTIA
Large screens that a line does not name were inactive; ! = not confirmed by another sample.

COc1ccc([C@@H]2CC=C(C(=O)O)[C@H](c3ccc(F)cc3)N2S(=O)(=O)c2ccc(Cl)cc2)cc1	PAFAH1B2 inh 29
CCN(CC)C(=O)c1c[nH]c2ccc(S(=O)(=O)Nc3cc(C)cc(C)c3)cc2c1=O	pPAFAH FP inh 29
O=C(CN1CCCC1=O)NC1C2CC3CC(C2)CC1C3 (configuration not stated)	none
CCC(=O)NC(C)c1cc(Cl)c2cccnc2c1O (configuration not stated)	none (no result: EBNA-1 inh)
ClCc1ncc(-c2ccc(Cl)cc2)o1	none
O=C(N/N=C/c1c[nH]c2ccccc12)c1ccc(O)c(O)c1	PAFAH1B2 inh 25
CCOC(=O)Cc1csc(NC(=O)Nc2cccc(OC)c2)n1	none
O=C(CSc1nc2ccccc2s1)NNC(=S)Nc1ccc(Br)cc1	PAFAH1B2 inh 24
O=C(O)CCCN1C(=O)/C(=C\c2ccccc2OCc2ccccc2)SC1=S	pPAFAH FP inh 29.0
O=C(Cc1nnc(NC(=O)c2ccccc2)s1)N/N=C\c1ccc(O)c(O)c1	pPAFAH FP inh 27
O=C(Nc1ccccn1)c1ccc(S(=O)(=O)c2ccc(Cl)cc2)cc1	PAFAH1B2 inh 24
COc1cc(C(=O)OCC(=O)NC2CC2)cc(OC)c1OC	none (no result: EBNA-1 inh)
CSc1ncccc1C(=O)OCC(=O)N1CCc2ccccc21	none (no result: ZTA counter, EBNA-1 inh)
O=C(Nc1nc2ccc(S(=O)(=O)N3CCCCC3)cc2s1)c1ccncc1	PAFAH1B2 inh 30.1
CN(C(=O)COC(=O)CCCN1C(=O)c2cccc3cccc(c23)C1=O)C1CCS(=O)(=O)C1 (configuration not stated)	none
CN(C)S(=O)(=O)c1cc(NC(=O)COC(=O)C2COc3ccccc3O2)ccc1Cl (configuration not stated)	none
CCOCCCNC(=S)N1CCCN(c2nc3cc(C)c(C)cc3cc2C#N)CC1	none
Cc1cc(C)c2nc(NNC(=O)c3cc(=O)c4ccccc4o3)sc2c1	pPAFAH FP inh 26
Cc1cc(C(F)(F)F)c(C#N)c(SCC(=O)Nc2nc3ccccc3s2)n1	none
COc1cccc([C@@H]2CC=C(C(=O)O)[C@H](c3ccc(C)cc3)N2S(=O)(=O)c2ccc(C)cc2)c1	PAFAH1B2 inh 27 (no result: ZTA counter, EBNA-1 inh)
NC(=O)C1CCN(C(=O)CNC(=O)c2ccc(F)cc2)CC1	none (no result: ZTA counter, EBNA-1 inh)
CCc1ccc(OC)c(S(=O)(=O)Nc2ccc(Cc3ccncc3)cc2)c1	pPAFAH FP inh 26
CCOC(=O)c1c(NC(=O)CSc2nnc(CNc3ccc(OC)cc3)n2C)sc(C)c1C	PAFAH1B2 inh 26
Brc1cccc(C=Nc2cccc3ncccc23)c1	none
C=CCn1c(SCC(=O)c2ccc(O)c(O)c2)nnc1-c1cccc(OC)c1	pPAFAH FP inh 28.4 (no result: EBNA-1 inh)
Cc1nn(-c2ccccc2)c(Cl)c1/C=C1\SC(=S)N(CCCCCC(=O)O)C1=O	pPAFAH FP inh 27.9
Cc1ccc(S(=O)(=O)NC(C)c2ccccc2)cc1[N+](=O)[O-] (configuration not stated)	PAFAH1B2 inh 24
COc1cccc(Nc2ccc(C(=O)O)cc2N)c1	pPAFAH FP inh 25
CCCCC1=CC2=CC(=O)C(C)(OC(=O)c3ccc(Cl)nc3)C(=O)C2=CO1 (configuration not stated)	pPAFAH FP inh 53 (no result: PAFAH2 FP inh, PAFAH1B3 FP inh, PAFAH1B2 inh)
COc1cccc2c1C(=O)c1c(O)c3c(c(O)c1C2=O)C[C@@](O)(C(C)=O)C[C@@H]3O[C@H]1C[C@H](N)[C@H](O)[C@H](C)O1	PAFAH2 FP inh 54, PAFAH1B3 FP inh 37, PAFAH1B2 inh 51 (no result: pPAFAH FP inh, ZTA counter, EBNA-1 inh)
CCOc1cc(C2C3=C(CCCC3=O)N(CCC(=O)O)C3=C2C(=O)CCC3)ccc1OS(=O)(=O)c1ccc(C)cc1	none
O=C(O)C1C2C=CC3(CN(C/C=C/c4ccccc4)C(=O)C13)O2 (configuration not stated)	pPAFAH FP inh 30.6
NCCC1CCCC(CCN)N1 (configuration not stated)	ZTA counter active, EBNA-1 inh active
CCOC(=O)c1c(C)[nH]c(C)c1C(=O)COC(=O)/C=C/c1ccco1	none (no result: EBNA-1 inh)
CC1CCCC(C)N1c1ccc(S(=O)(=O)N2CCOCC2)cc1Cl (configuration not stated)	none
COc1ccc2c(c1)[nH]c1c(N3CCN(Cc4ccc5c(c4)OCO5)CC3)ncnc12	pPAFAH FP inh 31
CN(C)S(=O)(=O)c1cccc(COC(=O)c2ccc(Cl)cc2O)c1	none
CCOC(=O)/C(=N/Nc1ccc(C)cc1)S(=O)(=O)c1ccc(Cl)cc1	none
CC(C)c1ccc(/C=N/n2c(-c3ccccc3)n[nH]c2=S)cc1	pPAFAH FP inh 25
O=C1C=C(Nc2ccccc2O)c2ccccc2C1=O	none
CCN(CC)S(=O)(=O)c1ccc2c(c1)nc(CCC(=O)OCc1c(C)noc1C)n2C	none
O=C(COc1ccc2ccccc2c1)Nc1ccncc1	none
O=C(COC(=O)Cc1ccc(Br)cc1)NC1CCCCCC1	pPAFAH FP inh 27, PAFAH1B2 inh 27
Cc1ccc(S(=O)(=O)N2[C@@H](c3ccc(Br)cc3)C(C(=O)O)=CC[C@H]2c2ccc(Cl)c(Cl)c2)cc1	PAFAH1B2 inh 87 (no result: ZTA counter, EBNA-1 inh)
CCN1CCN(C(=O)c2ccc(COc3cccc(Cl)c3)o2)CC1	none
CN1C(=O)C(Cc2cnc[nH]2)NC1=S (configuration not stated)	none
COc1ccc(/C(N)=N/OC(=O)Cc2cccs2)cc1OC	none
COc1cc([C@@H]2Oc3cc(C4Oc5cc(O)cc(O)c5C(=O)[C@H]4O)ccc3O[C@H]2CO)ccc1O (some centres not stated)	pPAFAH FP inh 35
O=C(CSc1nc2scc(-c3ccco3)c2c(=O)n1-c1ccccc1)N1CCOCC1	none
CCCCC1=CC2=CC(=O)C(C)(OC(=O)CC)C(=O)C2=CN1C1CCCC1 (configuration not stated)	none
O=C(N/C=C/c1ccco1)Nc1cccc(Cl)c1	pPAFAH FP inh 27 (no result: PAFAH2 FP inh, PAFAH1B3 FP inh, PAFAH1B2 inh)
COC/C=C/C1=CC2=CC(=O)C(C)(OC(=O)c3cnc4ccccc4n3)C(=O)C2=CN1C(CO)CO (configuration not stated)	none
COc1ccccc1CCc1nnc(CCC(=O)NC(C)Cn2nc(C)cc2C)o1 (configuration not stated)	none
Cc1c(C(=O)N/N=C/c2ccccn2)nnn1-c1nonc1N	none
